Only a selection was taken, and hits are over-represented in it overall.
Algae TAG accum = inducers of TAG accumulation in Chlamydomonas, primary screen, qHTS, Chlamydomonas reinhardtii | AID 1159537, 2015 | Nile Red fluorescence, 72 h | 0.84% of 44,000 active | calls only at 10 µM (by protocol); call rule not given here;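 further: hits raise Nile Red signal meaning more stored TAG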
Numbers without * were called inactive; i = inactive; + = active, no number.

SMILES	Algae TAG accum
O=C(COc1ccccc1)N1CCN(Cc2ccccc2)CC1	i
O=[N+]([O-])c1ccc(O)c(CN2CCN(Cc3ccccc3)CC2)c1	i
OCCN1CCN(Cc2ccc(Br)cc2)CC1	i
CN1CCN(Cc2cccc([N+](=O)[O-])c2)CC1	i
O=[N+]([O-])c1ccc(N2CCN(Cc3cccc(Cl)c3)CC2)cc1	i
O=[N+]([O-])c1ccc(CN2CCN(Cc3ccccc3F)CC2)cc1	+
C=CCSc1nc2ccccc2c(=O)n1-c1cccc(C)c1	i
Nc1ccc(Cl)cc1C(=O)c1ccccc1	i
Cc1ccccc1N1CCN(Cc2ccc(N(C)C)cc2)CC1	i
CCC(C)N1CCN(Cc2ccc([N+](=O)[O-])cc2)CC1 (stereo not given)	+
COc1ccc(CCN(C)Cc2cccc([N+](=O)[O-])c2)cc1OC	i
Cc1ccccc1N1CCN(Cc2ccccc2)CC1	i
Oc1cccc(CN2CCN(c3ccc(F)cc3)CC2)c1	i
Clc1ccc(CN2CCN(c3ccccc3)CC2)cc1Cl	i
COc1ccc(CCN(C)Cc2ccc([N+](=O)[O-])o2)cc1OC	i
NCCc1c[nH]c2c(Cl)ccc(Cl)c12	i
COc1ccccc1N1CCN(Cc2ccc(F)cc2)CC1	+
CC(C)c1ccc(CN2CCN(c3ccccc3)CC2)cc1	i
COc1cccc(CN2CCN(c3cccc(Cl)c3)CC2)c1	i
CCOc1ccc(CN2CCN(c3ccc(F)cc3)CC2)cc1	+
O=C(COc1ccccc1)N1CCN(Cc2ccc([N+](=O)[O-])cc2)CC1	i
COc1cc(Br)c(CNCCc2ccc3c(c2)OCO3)cc1OC	i
Cc1cccc(CN2CCN(c3ccc([N+](=O)[O-])cc3)CC2)c1	i
Cc1ccc(C)c(CN2CCN(c3ccccc3C)CC2)c1	i
Cc1ccc(CN2CCN(C)CC2)cc1	i
SMILES	Algae TAG accum
O=[N+]([O-])c1cccc(CN2CC=C(c3ccc(F)cc3)CC2)c1	i
CC(C)c1ccc(CN2CCN(CCO)CC2)cc1	+
COc1ccc(O)c(CN2CCN(Cc3ccc(Cl)cc3)CC2)c1	i
COc1ccccc1N1CCN(Cc2ccc(O)cc2)CC1	+
O=[N+]([O-])c1ccc(N2CCN(Cc3cccc(F)c3)CC2)cc1	i
OCCN1CCN(Cc2ccc(F)cc2)CC1	i
c1ccc(CSc2nnc(-c3ccccc3)o2)cc1	i
CCOc1ccccc1CN1CCN(C)CC1	i
Cc1ccc(CN(C)C)c(OC(=O)N(C)C)c1	i
CN1CCN(Cc2ccc([N+](=O)[O-])o2)CC1	i
CN1CCN(Cc2ccc([N+](=O)[O-])cc2)CC1	i
Clc1ccccc1N1CCN(Cc2ccccc2)CC1	i
COc1cc(CN2CCN(C)CC2)cc(OC)c1	i
COc1ccc(OC)c(CC2C(=O)N(C)C(=O)N(C)C2=O)c1	i
COc1cc(/C=C/[N+](=O)[O-])ccc1OCc1ccccc1F	i
Brc1ccc(CN2CCN(c3ccccc3)CC2)cc1	+
CCN1CCN(Cc2cccc(Br)c2)CC1	i
O=[N+]([O-])c1ccc(CN2CCN(c3ccc(F)cc3)CC2)cc1	+
Oc1ccc(CN2CCN(c3cccc(Cl)c3)CC2)cc1	+
OCCN1CCN(Cc2ccc(Cl)cc2)CC1	i
COc1ccc(N2CCN(Cc3ccc(Cl)c(Cl)c3)CC2)cc1	i
Cc1cccnc1-n1c(C)nc2ccccc2c1=O	i
CN(C(=O)Oc1ccc(OC(=O)N(C)c2ccccc2)cc1)c1ccccc1	i
COc1ccccc1N1CCN(Cc2ccccc2)CC1	i
COc1ccccc1N1CCN(Cc2ccc(C)cc2)CC1	+
SMILES	Algae TAG accum
CN1CC[C@](O)(c2ccccc2)[C@H]2CCCC[C@H]21	i
COc1ccc(CN2CCN(c3ccccc3OC)CC2)cc1O	i
COc1ccc(CN2CCN(c3cccc(Cl)c3)CC2)cc1O	i
Oc1ccc(CN2CCN(c3ccccc3Cl)CC2)cc1	+
Oc1ccc(Br)cc1C1=NNC(c2cccnc2)C1 (stereo not given)	i
CC1CN(c2ccccc2[N+](=O)[O-])CC(C)N1 (stereo not given)	i
CN1C(=O)N(C)C(=O)C(CCc2ccncc2)(Cc2ccc(F)cc2)C1=O	i
Nc1ccc(F)cc1C(=O)c1ccccc1	+
C#CCOc1ccc(/C=C/[N+](=O)[O-])cc1	i
CCc1ccccc1NC(=O)C(Cl)(Cl)Cl	i
CCN1CCN(Cc2cccc(OC)c2O)CC1	i
CCN1CCN(Cc2ccc([N+](=O)[O-])cc2)CC1	i
Cc1cccc(-n2c(Cc3cccc([N+](=O)[O-])c3)nc3ccccc3c2=O)c1	i
CCN1CCN(Cc2ccc(OC)c(OC)c2OC)CC1	i
Cc1cccc(N2CCN(Cc3ccc([N+](=O)[O-])cc3)CC2)c1C	+
c1ccc(CCN2CCOCC2)cc1	i
COc1cccc(CN2CCN(c3ccccc3OC)CC2)c1	i
COc1ccc(CN2CCN(c3ccccc3)CC2)cc1O	i
Clc1ccc(CN2CCN(Cc3ccc4c(c3)OCO4)CC2)cc1	i
Fc1ccc(N2CCN(CCc3ccccc3)CC2)cc1	+
CC(Cc1ccccc1)NC(=O)CN1CCCC1=O (stereo not given)	i
CCCCOc1ccc(CN2CCN(CC)CC2)cc1	i
Cc1cc(N2CCNCC2)nc2c(C)c(Cl)ccc12	i
Cc1cccc(CN2CCN(c3ccccc3Cl)CC2)c1	i
CCOc1ccccc1CN1CCN(c2ccccc2OC)CC1	i
SMILES	Algae TAG accum
Cc1ccccc1N1CCN(Cc2ccc(Br)cc2)CC1	i
CCc1ccc(CN2CCN(CC)CC2)cc1	+
CCOc1ccc(CN2CCN(c3ccccc3C)CC2)cc1	+
CCOc1ccc(CN2CCN(c3ccccc3OC)CC2)cc1	+
CN1CCN(Cc2ccccc2Br)CC1	i
Cc1[nH]cnc1CN1CCN(C)CC1	i
CCOc1ccccc1N1CCN(Cc2ccc(OC)cc2)CC1	i
Oc1cccc(CN2CCN(c3ccccc3Cl)CC2)c1	i
Fc1ccc(CN2CCN(Cc3ccccc3)CC2)cc1F	i
Nc1ccc(Br)cc1C(=O)c1ccccc1F	i
COc1ccccc1N1CCN(Cc2ccc(C)cc2C)CC1	i
COc1ccccc1N1C(=O)CC(=O)NC1=O	i
OC1CCN(C2CC3CCC2C3)CC1 (stereo not given)	i
Cc1ccc(/C=C/[N+](=O)[O-])cc1Br	i
O=[N+]([O-])c1ccc(CN2CCN(Cc3ccccc3)CC2)cc1	+

Screens (PubChem)
